Active and inactive are the calls of the source.
Experiments:
[1] = small molecules captured by biotinylated probe aFSTL3 – biochemical, small-molecule microarray, fluorescence 635/667, stem cell growth factor project, primary screen (AID 1064); settings: higher = more signal;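 note: measures binding of the biotinylated anti-FSTL3 antibody to printed compounds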
[2] = binders from COS7 lysate, DM2A8 probe, primary screen, torsin A project, cell lysate, small-molecule microarray, fluorescence 635/667 (AID 1065); settings: higher = more signal, COS7 lysate expressing mutant human TOR1A
[3] = small molecules captured by biotinylated probe aFGF2 – biochemical, small-molecule microarray, fluorescence 635/667, stem cell growth factor project, primary screen (AID 1067); settings: higher = more signal;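 note: measures binding of biotinylated aFGF2 protein to printed compounds on slides; z-score merges feature fluorescence and signal-to-noise across triplicate slides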
[4] = small molecules captured by biotinylated probe aFGF10 – biochemical, small-molecule microarray, fluorescence 635/667, stem cell growth factor project, primary screen (AID 1071); settings: higher = more signal;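 note: score merges 667 nm spot intensity and signal to noise from triplicate slides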
[5] = molecular target: Neurogenic locus notch homolog protein 2 (Homo sapiens) (UniProt Q04721); assay: small molecules binding Notch2 protein – biochemical, small-molecule microarray, 635 nm fluorescence, stem cell growth factors, primary screen (AID 1073); settings: higher = more signal
[6] = molecular target: Pro-neuregulin-1, membrane-bound isoform (Homo sapiens) (UniProt Q02297); assay: small molecules binding neuregulin-1 protein – biochemical, small-molecule microarray, fluorescence 635/667, psychiatric disease protein project, primary screen (AID 1075); settings: NRG1 binding, 635 nm fluorescence, higher = more signal;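 note: score combines 667 nm spot fluorescence with signal to noise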
[7] = system: Neuregulin-1 EGF-like domain; assay: small molecules binding NRG1 EGF domain – biochemical, small-molecule microarray, 635 nm fluorescence, primary screen (AID 1081); settings: higher = more signal;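 note: binding of the protein to compounds printed on small-molecule microarray slides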
[8] = FRG1 expression reporter modulators in myotubes – cell-based, C2C12 myotubes, firefly/Renilla luciferase, luminescence, FRG1 inhibition for FSHD, primary screen (AID 1084); settings: FRG1 promoter luciferase, higher = more signal, called active from +8 up or from −8 down
[9] = small molecules captured by biotinylated probe aFST – biochemical, small-molecule microarray, fluorescence 635/667, stem cell growth factor project, primary screen (AID 1086); settings: higher = more signal;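 note: score merges 667 nm fluorescence with signal-to-noise of each printed compound spot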
[10] = binders of probe aHhip on microarray, primary screen, stem cell growth factor project, biochemical, small-molecule microarray, fluorescence 635/667 (AID 1087); settings: higher = more signal;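 note: score merges spot fluorescence at 667nm with spot signal to noise ratio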

Pro-neuregulin-1, membrane-bound isoform (Homo sapiens), sequence (Q02297 whole entry, looked up, the tested form may be a part, canonical isoform): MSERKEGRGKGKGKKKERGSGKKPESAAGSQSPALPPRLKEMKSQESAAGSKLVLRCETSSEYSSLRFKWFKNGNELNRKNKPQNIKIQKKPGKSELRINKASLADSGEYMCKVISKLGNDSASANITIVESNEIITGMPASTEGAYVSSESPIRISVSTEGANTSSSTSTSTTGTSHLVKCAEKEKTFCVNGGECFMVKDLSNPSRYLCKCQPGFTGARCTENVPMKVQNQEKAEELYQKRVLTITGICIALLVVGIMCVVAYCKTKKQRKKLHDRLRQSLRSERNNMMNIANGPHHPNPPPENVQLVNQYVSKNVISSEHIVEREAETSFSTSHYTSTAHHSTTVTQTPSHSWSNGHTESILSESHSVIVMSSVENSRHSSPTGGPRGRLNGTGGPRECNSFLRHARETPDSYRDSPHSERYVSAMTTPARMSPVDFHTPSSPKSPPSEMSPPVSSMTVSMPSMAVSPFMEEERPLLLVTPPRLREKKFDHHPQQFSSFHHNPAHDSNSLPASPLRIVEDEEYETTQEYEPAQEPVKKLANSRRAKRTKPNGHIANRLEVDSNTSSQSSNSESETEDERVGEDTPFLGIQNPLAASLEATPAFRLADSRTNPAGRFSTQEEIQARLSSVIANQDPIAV
Neurogenic locus notch homolog protein 2 (Homo sapiens), sequence (Q04721 whole entry, looked up, canonical isoform): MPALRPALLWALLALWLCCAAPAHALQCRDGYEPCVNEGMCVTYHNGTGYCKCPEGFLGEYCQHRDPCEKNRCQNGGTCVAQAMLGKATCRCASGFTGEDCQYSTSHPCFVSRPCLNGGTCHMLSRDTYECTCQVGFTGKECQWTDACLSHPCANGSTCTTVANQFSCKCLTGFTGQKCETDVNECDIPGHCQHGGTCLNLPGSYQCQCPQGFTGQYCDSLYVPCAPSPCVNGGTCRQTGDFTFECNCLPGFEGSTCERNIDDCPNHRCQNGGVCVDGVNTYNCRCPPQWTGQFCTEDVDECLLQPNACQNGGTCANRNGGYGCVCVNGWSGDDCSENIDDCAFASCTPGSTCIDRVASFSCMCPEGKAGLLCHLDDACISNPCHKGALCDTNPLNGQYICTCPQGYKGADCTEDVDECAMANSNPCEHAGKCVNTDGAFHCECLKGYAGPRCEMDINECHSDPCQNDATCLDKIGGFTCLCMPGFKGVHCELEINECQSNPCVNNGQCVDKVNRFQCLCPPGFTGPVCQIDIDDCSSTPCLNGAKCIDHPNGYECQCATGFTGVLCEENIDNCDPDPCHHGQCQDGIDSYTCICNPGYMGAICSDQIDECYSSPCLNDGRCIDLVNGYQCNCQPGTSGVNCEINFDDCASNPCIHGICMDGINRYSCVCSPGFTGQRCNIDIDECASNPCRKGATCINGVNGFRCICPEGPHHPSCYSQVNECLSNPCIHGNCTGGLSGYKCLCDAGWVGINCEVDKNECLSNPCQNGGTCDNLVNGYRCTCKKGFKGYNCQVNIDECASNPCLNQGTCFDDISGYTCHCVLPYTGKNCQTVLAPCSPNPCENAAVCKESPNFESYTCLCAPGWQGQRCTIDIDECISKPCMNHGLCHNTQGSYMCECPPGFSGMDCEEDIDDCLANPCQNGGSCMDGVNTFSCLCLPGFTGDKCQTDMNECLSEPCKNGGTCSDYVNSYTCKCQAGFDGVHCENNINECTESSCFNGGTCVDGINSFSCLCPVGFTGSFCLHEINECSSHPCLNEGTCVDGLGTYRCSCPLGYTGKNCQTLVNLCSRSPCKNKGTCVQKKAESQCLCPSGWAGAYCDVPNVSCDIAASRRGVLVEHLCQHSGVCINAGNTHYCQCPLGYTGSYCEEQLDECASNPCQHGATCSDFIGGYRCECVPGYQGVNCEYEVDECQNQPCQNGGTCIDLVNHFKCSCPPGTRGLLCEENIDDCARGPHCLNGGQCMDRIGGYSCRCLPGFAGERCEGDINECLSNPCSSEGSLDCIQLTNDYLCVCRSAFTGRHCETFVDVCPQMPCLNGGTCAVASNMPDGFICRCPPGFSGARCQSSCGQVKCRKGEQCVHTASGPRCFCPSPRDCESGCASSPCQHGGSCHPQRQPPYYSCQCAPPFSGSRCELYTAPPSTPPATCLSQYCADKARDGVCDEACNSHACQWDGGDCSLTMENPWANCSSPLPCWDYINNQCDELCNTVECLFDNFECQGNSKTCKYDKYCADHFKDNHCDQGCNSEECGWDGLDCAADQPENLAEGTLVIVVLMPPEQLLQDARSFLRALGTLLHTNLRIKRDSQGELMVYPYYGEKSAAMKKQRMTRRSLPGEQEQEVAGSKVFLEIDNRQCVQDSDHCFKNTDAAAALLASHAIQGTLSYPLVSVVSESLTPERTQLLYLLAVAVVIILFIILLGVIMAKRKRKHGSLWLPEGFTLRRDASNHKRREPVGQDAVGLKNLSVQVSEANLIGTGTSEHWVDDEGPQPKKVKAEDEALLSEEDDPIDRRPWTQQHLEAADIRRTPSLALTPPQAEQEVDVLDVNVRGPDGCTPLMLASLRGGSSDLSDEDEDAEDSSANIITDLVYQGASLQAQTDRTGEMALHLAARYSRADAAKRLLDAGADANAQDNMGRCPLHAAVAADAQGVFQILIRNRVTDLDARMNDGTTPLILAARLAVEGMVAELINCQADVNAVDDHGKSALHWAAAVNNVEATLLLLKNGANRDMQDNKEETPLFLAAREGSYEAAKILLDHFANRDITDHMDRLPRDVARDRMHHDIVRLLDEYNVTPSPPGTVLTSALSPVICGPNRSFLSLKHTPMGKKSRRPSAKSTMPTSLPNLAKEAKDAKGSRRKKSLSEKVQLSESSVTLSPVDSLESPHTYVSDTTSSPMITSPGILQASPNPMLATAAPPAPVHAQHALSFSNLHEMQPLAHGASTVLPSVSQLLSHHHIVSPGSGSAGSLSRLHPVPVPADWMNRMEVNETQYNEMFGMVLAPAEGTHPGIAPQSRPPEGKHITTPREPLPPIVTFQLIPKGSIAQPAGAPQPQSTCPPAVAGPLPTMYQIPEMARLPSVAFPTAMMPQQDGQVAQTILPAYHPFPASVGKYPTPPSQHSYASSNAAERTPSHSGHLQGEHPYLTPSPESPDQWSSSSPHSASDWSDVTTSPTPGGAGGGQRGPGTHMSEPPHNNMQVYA

Row | SMILES | composite z-score [1] | composite z-score [2] | composite z-score [3] | composite z-score [4] | composite z-score [5] | composite z-score [6] | composite z-score [7] | z-score [8] | composite z-score [9] | composite z-score [10]
1 | COC(=O)[C@]1(Cc2ccccc2CN=[N+]=[N-])N=C(c2ccc(OCCCO)cc2)O[C@@H]1c1ccccc1N=[N+]=[N-] | 0.0455 | 0.157 | -0.0465 | -0.223 | -0.206 | 0.829 | 1.18 | 3.39 (inactive) | 0.163 | -0.266
2 | COC(=O)[C@@]1(Cc2ccc(F)cc2)[C@H]2c3cc(C(=O)N4CCCC4)n(CCc4c[nH]c5cc(F)ccc45)c3C[C@H]2CN1C(=O)c1ccccc1 | 0.198 | 0.197 | 0.289 | 0.634 | 1.68 | 2.01 | 1.35 | 0.53 (inactive) | 1.69 | 0.281
3 | C=CCNC(=O)[C@@H]1[C@H]2C(=O)O[C@H](c3ccccc3)[C@H](c3ccccc3)N2[C@H](c2ccc(O)cc2)[C@@]12C(=O)N(C(=O)OCCOC)c1ccc(C#CCC(C(=O)OC)C(=O)OC)cc12 | -0.292 | 1.27 | 0.048 | 0.769 | 1.14 | 0.946 | 1.18 | -0.614 (inactive) | 0.884 | 0.0266
4 | COC(=O)c1ccc(OC)c(/C=C\CC(OC(=O)c2ccncc2)c2ccccc2)c1 (stereo not given) | -0.273 | 0.285 | -0.107 | 0.257 | 0.481 | -0.106 | -0.0115 | -1.97 (inactive) | 0.0754 | 0.0514
5 | [N-]=[N+]=NCc1ccccc1[C@H]1OC(c2ccc(OCCCO)cc2)=N[C@@]1(CCS(=O)(=O)c1ccccc1)C(=O)NCCN1CCOCC1 | -0.0144 | -0.523 | 0.126 | 1.04 | 1.67 | 1.57 | 1.27 | 3.26 (inactive) | 1.16 | -0.0095
6 | CCCCCN1CC=CC23O[C@@H]4/C=C\CCCOC(=O)C4[C@H]2C(=O)N(CCCCCO)[C@@H]3C1=O (stereo not given in full) | 0.239 | -0.291 | -0.103 | -0.501 | -0.581 | -0.315 | -0.786 | -0.225 (inactive) | -0.841 | -0.164
7 | C=CCC(OC(C)=O)[C@@H]1[C@@H](N(Cc2ccc(-c3ccccc3)cc2)C(=O)Cc2ccc(OC)cc2)c2cc(OCCCO)ccc2N1C(=O)c1ccc2ccccc2c1 (stereo not given in full) | -0.286 | 1.09 | -0.0486 | 0.269 | -0.238 | -0.157 | -0.659 | -0.808 (inactive) | 0.544 | -0.283
8 | O=C(NC1CC1)[C@@H]1c2ccccc2C(=O)N(C2CCCCC2)[C@H]1c1ccc(CO)cc1 | 0.954 | 0.642 | 0.0611 | -0.142 | 0.254 | 1.79 | 1.29 | -0.601 (inactive) | 0.575 | -0.228
9 | O=C1O[C@@H](c2ccccc2)[C@@H](c2ccccc2)N2[C@@H](c3ccccc3OCCO)[C@]3(C(=O)Nc4ccc(C#CC5(O)CCCCCC5)cc43)[C@@H](C(=O)N3CCCCCCC3)[C@H]12 | 4.04 | 2.44 | 1.08 | 1.47 | 1.89 | 2.67 | 1.4 | -1.05 (inactive) | 3.81 | 3.97
10 | COC(=O)C1=CC(CCCO)=CC(c2ccc(CN3CCCC3)cc2)N(C)C=C1C(=O)OC (stereo not given) | 0.114 | 1.34 | 0.0755 | 1.21 | 1.13 | 1.93 | 1.18 | 0.48 (inactive) | 0.989 | -0.219
11 | COC(=O)C(CC#Cc1ccc2c(c1)[C@]1(C(=O)N2)[C@H](C(=O)NC[C@H](O)c2ccccc2)[C@H]2C(=O)O[C@H](c3ccccc3)[C@H](c3ccccc3)N2[C@@H]1c1ccc(O)cc1)C(=O)OC | -0.297 | 0.328 | -0.121 | -0.199 | 0.259 | 0.529 | 0.773 | 0.589 (inactive) | 0.056 | -0.131
12 | O=C1NC(=O)C2C1C=CC(C(O)c1ccc(F)cc1)N2Nc1ccc(Cl)cc1Cl (stereo not given) | 0.848 | -0.335 | 0.103 | 0.336 | 0.916 | 1.8 | 0.885 | -0.068 (inactive) | 0.0708 | -0.374
13 | O=C(NCC(F)(F)F)[C@@H]1c2ccccc2C(=O)N(Cc2cc(C(F)(F)F)cc(C(F)(F)F)c2)[C@H]1c1ccc(CO)cc1 | -0.381 | -0.147 | -0.203 | -0.155 | 0.154 | 1.73 | 1.25 | -0.884 (inactive) | -0.192 | -0.0296
14 | NCCCCCCNC(=O)[C@@H]1C[C@@H]2C(=O)NCC(=O)N2[C@@H]1c1cccc(OCCO)c1 | 0.403 | 0.641 | 0.047 | 0.847 | 1.2 | 0.982 | 1.22 | 0.726 (inactive) | 0.543 | 0.385
15 | CC(C)(C)OC(=O)CC[C@]1(C(N)=O)N=C(c2ccc(OCCCO)cc2)O[C@H]1c1ccccc1N=[N+]=[N-] | 0.365 | -0.434 | -0.0088 | 0.396 | 0.9 | 1.73 | 1.48 | 6.25 (inactive) | 0.616 | 0.213
16 | COC(=O)[C@@]1(Cc2ccc(F)cc2)[C@H]2c3cc(C(=O)N4CCCC4)n(Cc4ccc(OC(F)(F)F)cc4)c3C[C@H]2CN1C(=O)c1ccccc1 | 0.262 | -0.292 | 0.0336 | 0.334 | 1.08 | 0.621 | 0.71 | 1.45 (inactive) | 0.401 | -0.0074
17 | CCCCC(=C=CC[C@@H](O)c1ccc(OCCO)cc1)CCO | -0.171 | 0.532 | -0.087 | 0.558 | -0.051 | 1.65 | 0.922 | -0.58 (inactive) | 0.0121 | 0.176
18 | COC(=O)Cn1c(C(=O)N(C)C)cc2c1C[C@H]1CN(C(=O)c3ccccc3)[C@@](Cc3ccccc3)(C(=O)OC)[C@@H]21 | -0.215 | -0.365 | -0.0493 | 0.0707 | 1.47 | 1.5 | 0.641 | 1.5 (inactive) | 0.0747 | 0.12
19 | CC(C)C[C@@H]1NC(=O)[C@@H]2C[C@H](C(=O)NCCCCCCNC(=O)CS)[C@H](c3ccc(O)cc3)N2C1=O | -0.0857 | 1.48 | -0.0202 | 0.938 | 0.604 | 1.35 | 1.37 | 0.0812 (inactive) | 0.694 | -0.0346
20 | COc1cccc(C)c1NC(=O)O[C@H]1[C@H](OC(=O)Nc2ccc3c(c2)OCO3)[C@H](OC(=O)Nc2ccc3c(c2)OCO3)[C@@H](OC)O[C@@H]1CO | 0.394 | 0.439 | 0.06 | 0.867 | 1.25 | 1.13 | 1.35 | 3.61 (inactive) | 1.05 | 0.12
21 | C=CCNC(=O)[C@H]1[C@@H]2C(=O)O[C@@H](c3ccccc3)[C@@H](c3ccccc3)N2[C@@H](c2ccc(OCCO)cc2)[C@]12C(=O)Nc1ccc(C#Cc3ccc(OC)cc3)cc12 | -0.179 | 0.897 | 0.0566 | 0.705 | 1.46 | 1.52 | 1.22 | 0.744 (inactive) | 0.624 | 0.289
22 | COCCOC(=O)N1C(=O)[C@@]2(c3cc(C#CC4=CCCCC4)ccc31)[C@H](C(=O)N1CCCCCCC1)[C@H]1C(=O)O[C@H](c3ccccc3)[C@H](c3ccccc3)N1[C@@H]2c1ccccc1OCCO | 2.57 | 0.571 | 0.0328 | 0.271 | 1.08 | 1.11 | 1.18 | 0.927 (inactive) | 2.04 | 0.33
23 | [N-]=[N+]=NCc1ccccc1C[C@@]1(C(=O)NCCN2CCOCC2)N=C(c2ccc(OCCCO)cc2)O[C@@H]1c1ccccc1 | -0.0252 | -0.539 | -0.0514 | 0.246 | 0.266 | 1.12 | 1.28 | -3.05 (inactive) | 0.804 | -0.0994
24 | C=CCNC(=O)[C@@H]1[C@H]2C(=O)O[C@H](c3ccccc3)[C@H](c3ccccc3)N2[C@H](c2ccc(OCCO)cc2)[C@@]12C(=O)Nc1ccc(C#CC3=CCCCC3)cc12 | -0.607 | 0.308 | -0.0442 | 0.924 | 1.02 | 1.28 | 1.29 | -0.138 (inactive) | 0.597 | -0.186
25 | O=C1C2C=CC(C(O)c3ccccn3)N(Nc3ccc([N+](=O)[O-])cc3)C2C(=O)N1c1ccccc1 (stereo not given) | 0.0747 | 0.369 | 0.0447 | 0.794 | 1.33 | 1.82 | 1.31 | 0.678 (inactive) | 0.512 | -0.0645
26 | O=C1O[C@H](c2ccccc2)[C@H](c2ccccc2)N2[C@H]1[C@@H](C(=O)N1CCCCCCC1)[C@]1(C(=O)Nc3ccc(C#CCCO)cc31)[C@H]2c1ccc(O)cc1 | 3.79 | 2.62 | 0.978 | 1.4 | 1.79 | 2.79 | 1.42 | -1.1 (inactive) | 3.34 | 1.7
27 | COCCOC(=O)N1C(=O)[C@@]2(c3cc(C#CCCO)ccc31)[C@H](c1ccc(O)cc1)N1[C@H](c3ccccc3)[C@H](c3ccccc3)OC(=O)[C@H]1[C@@H]2C(=O)NC[C@H](O)c1ccccc1 | -0.0825 | 0.332 | -0.0271 | 0.589 | 0.163 | 1.25 | 1.29 | -1.69 (inactive) | 0.0962 | -0.0645
28 | Cc1ccc(S[C@]2(C(=O)NC(C)C)CC(=O)N(Cc3ccccc3)[C@@H]2c2ccc(CO)cc2I)cc1 | 1.28 | -0.37 | -0.0303 | 0.176 | -0.705 | 0.291 | 0.478 | -0.259 (inactive) | -0.26 | -0.226

From PubChem BioAssay
